Laboratory results reported in the supplement of paper PMC11219838.
Values without a mark were called inactive.

Tested on: Caenorhabditis elegans L1 (N2)
Experiment: survival and reproduction score of C. elegans L1 (0: 0-10 living worms, 1: 11-20, 2: 21-50, 3: >50, 4: overgrown) (score 0-4); higher = more worms, less nematicidal, active = 1 or less; extreme values may be limits of the assay
Conditions: 60 µM; 6 days; temperature: 20 °C
Method in brief: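 Worm survival and reproduction were recorded as an ordinal score of living worms per well, read under a dissection microscope. Each 96-well well held about 20 synchronized C. elegans N2 L1s with E. coli HB101 in liquid NGM and compound at 60 µM final (0.6% v/v DMSO), sealed and shaken at 200 rpm, 20 °C, for 6 days. Scores ranged from 0 (0–10 worms) to 4 (overgrown, starved) and were the mean of two biological replicates.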

First: COc1ccc(-c2nnc(SCC(=O)Nc3ccc(Cl)cc3C)o2)cc1
Second: COc1ccc(-c2nnc(SCC(=O)Nc3ccc(Cl)cc3Cl)o2)cc1
The “survival and reproduction score” value of the first is higher: 4 for the first, 2 for the second.

`O=C(CSc1nnc(-c2cccc(Cl)c2)o1)N1CCCCC1` and `CC1CC(C)CN(C(=O)CSc2nnc(-c3ccccc3)o2)C1` (centres undefined) are the same in “survival and reproduction score” value: 4 for the first, 4 for the second.

`COc1cccc(-c2nnc(SCc3ccccc3C)o2)c1` and `Cc1ccc(-c2nnc(SCc3ccccc3C)o2)cc1` are the same in “survival and reproduction score” value: 4 for the first, 4 for the second.

`Cc1ccc(OC(C)c2nc(-c3ccc4c(c3)OCO4)no2)cc1C` (centres undefined) and `Cc1ccc(OCc2nc(-c3ccccc3)no2)cc1C` are the same in “survival and reproduction score” value: 4 for the first, 4 for the second.

`Clc1ccc(CSc2nnc(-c3ccc(Cl)cc3)o2)cc1` and `N#Cc1ccc(CSc2nnc(-c3ccccc3)o2)cc1` are the same in “survival and reproduction score” value: 4 for the first, 4 for the second.

`Cc1cnnn1-c1ccc(-c2nc(-c3ccc(Cl)cc3)no2)cc1` and `COc1nc(-c2ccc(C)cc2)ccc1-c1noc(-c2cccc(C)c2)n1` are the same in “survival and reproduction score” value: 4 for the first, 4 for the second.

`COc1ccc(-c2nnc(SCC(=O)Nc3c(F)cc(F)cc3Br)o2)cc1` and `O=C(CSc1nnc(-c2ccncc2)o1)Nc1cc(C(F)(F)F)ccc1Cl` are the same in “survival and reproduction score” value: 4 for the first, 4 for the second.

`Nc1nc(CSc2nnc(-c3ccccc3)o2)cs1` and `CC(=O)Nc1ccc(-c2nnc(SCc3ccccc3)o2)cc1` are the same in “survival and reproduction score” value: 4 for the first, 4 for the second.

`CCOc1ccccc1-c1nnc(SCC(=O)c2ccccc2)o1` and `O=C(CSc1nnc(-c2ccncc2)o1)Nc1ccccc1Cl` are the same in “survival and reproduction score” value: 4 for the first, 4 for the second.

`Cc1cc(OCc2nc(-c3ccccn3)no2)cc(C)c1Cl` and `Cc1cc(OCc2nc(-c3ccncc3)no2)cc(C)c1Br` are the same in “survival and reproduction score” value: 4 for the first, 4 for the second.

`Clc1ccccc1OCc1nc(-c2ccc(Br)cc2)no1` and `COc1cccc(-c2noc(COc3ccc(Br)cc3)n2)c1` are the same in “survival and reproduction score” value: 4 for the first, 4 for the second.

`Cc1ccc(-c2noc(CSc3nc4ccccc4[nH]3)n2)cc1` and `COc1cccc(-c2noc(COc3ccc(C)cc3)n2)c1` are the same in “survival and reproduction score” value: 4 for the first, 4 for the second.

`O=C(c1ccccc1-c1nc(-c2ccc(Cl)cc2)no1)N1CCCCC1` and `Cc1ccc(-c2noc(-c3ccccc3C(=O)N3CCC(C)CC3)n2)cc1` are the same in “survival and reproduction score” value: 4 for the first, 4 for the second.

`COC(=O)c1ccc(NC(=O)CSc2nnc(-c3ccc(Cl)cc3Cl)o2)cc1` and `COc1ccc(Cl)cc1-c1noc(-c2ccccc2C)n1` are the same in “survival and reproduction score” value: 4 for the first, 4 for the second.

`Brc1cccc(-c2nc(-c3cccnc3)no2)c1` and `Cc1cccc(-c2noc(-c3cccc(Cl)c3)n2)c1` are the same in “survival and reproduction score” value: 4 for the first, 4 for the second.

`Cc1cc(C)c(C)c(OCc2nc(-c3ccccc3)no2)c1` and `Cc1ccc(C)c(OCc2nc(-c3ccccc3Cl)no2)c1` are the same in “survival and reproduction score” value: 4 for the first, 4 for the second.

`CCOc1cc(-c2nc(-c3cccnc3)no2)cc(OCC)c1OCC` and `COc1ccc(Cl)cc1-c1noc(COc2ccccc2)n1` are the same in “survival and reproduction score” value: 4 for the first, 4 for the second.

`O=C(Nc1ccccc1-c1nc(-c2ccncc2)no1)c1ccc(Cl)cc1` and `Cc1ccccc1-c1noc(-c2ccccc2C(=O)NCc2ccccc2)n1` are the same in “survival and reproduction score” value: 4 for the first, 4 for the second.

`CCCCSc1nnc(-c2ccc(Br)cc2)o1` was tested, and the “survival and reproduction score” value was 0 (active).
With `FC(F)(F)c1cccc(-c2noc(-c3cccnc3)n2)c1` the “survival and reproduction score” value was 1 (active).
In the case of `Clc1ccc(OCc2nc(-c3ccccc3)no2)c(Br)c1`, the “survival and reproduction score” value is reported as 1 (active).
